Results with a measured potency or affinity are listed apart. Results filed as inconclusive are left out. The source made the active and inactive calls.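 The calls were made as follows: active = samples whose fitted half-maximal inhibition concentration is no more than ten times the top valid dose tested; inconclusive = flat response between -70 and -30, or invalid curve fit; inactive = flat within 30 of zero, potency above limit, or signal rising.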
The compounds below were run against Trypsin (Sus scrofa) (UniProt P00761) (assay: porcine trypsin inhibitors, dose response, selectivity assay for Rce1 protease inhibitor project, biochemical, quenched peptide fluorescence, cherry-pick (AID 488789;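 also: more negative means stronger trypsin inhibition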)). Conditions: quenched peptide cleavage fluorescence; series mostly up to 10 µM.
Trypsin (Sus scrofa), sequence (P00761 whole entry, looked up): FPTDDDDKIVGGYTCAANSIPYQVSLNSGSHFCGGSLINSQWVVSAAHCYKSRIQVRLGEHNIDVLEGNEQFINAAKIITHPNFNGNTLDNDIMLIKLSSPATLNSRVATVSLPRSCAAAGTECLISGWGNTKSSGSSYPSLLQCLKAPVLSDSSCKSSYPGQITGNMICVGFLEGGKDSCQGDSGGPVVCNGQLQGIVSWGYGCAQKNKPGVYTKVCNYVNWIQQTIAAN

outcome, inactive:
OC1CCN(C(c2ccc3ncccc3c2)c2nnnn2C2CCCCC2)CC1 (stereo not drawn)
CC(=O)Oc1ccc(C(=O)Nc2ccc(S(=O)(=O)NCC3CCCO3)cc2)cc1 (stereo not drawn)
COC(C/C=C\C(=O)[C@H](C)OCc1ccccc1)OC
CCC(=O)Nc1cccc(NC(=S)NC(=O)c2cccs2)c1
Cc1cc(N2CCOCC2)n2cc(-c3ccccc3)nc2n1
C[C@@]12CCC=C[C@H]1[C@H](c1ccc(/C=C/c3ccccc3)cc1F)N(Cc1ccccc1)C2=O
O=C(NCC1CC1)c1cc(-c2ccccc2)nn1CC1CC(c2cccc([N+](=O)[O-])c2)=NO1 (stereo not drawn)
CC1Oc2ccccc2C=C1/C=N/NC(=O)[C@@H](C)NC(=O)OC(C)(C)C (stereo partly drawn)
Cc1ccccc1OC(C)C(=O)N1CCC(Cc2ccccc2)CC1 (stereo not drawn)
COc1ccc(-c2nc3ncccc3o2)cc1NC(=O)c1ccco1
c1cnn(Cc2cnc(N3CCOCC3)s2)c1
CCCCCCCCCCC[N+](C)(C)CC/C=C1/c2ccccc2Sc2ccc(Cl)cc21
COc1ccc(S(=O)(=O)N(CC(=O)N2CCCC2)Cc2ccccc2)cc1
CCN(CC)CCNC(=O)c1[nH]c2ccc(OCc3ccccc3)cc2c1C
COc1ccc2[nH]c(C(=O)NCCCn3ccnc3)cc2c1
CS(=O)(=O)Nc1ccccc1C(=O)NCc1ccccc1Cl
Cc1ccc(-c2csc(N3CCN(c4cc5c(cc4Cl)nc(-c4ccncc4)n5CCOCCO)CC3)n2)cc1
Cc1c(Cl)c([N+](=O)[O-])nn1CC(=O)N1CCCc2ccccc21
C/C(CC1(O)C(=O)Nc2ccccc21)=N\O (stereo not drawn)
CCn1cc(C(=O)N[C@H](C)c2ccccc2)c(=O)c2cc(F)c(N3CCN(C)CC3)cc21
COC(C/C=C/[C@H](O)[C@H](C)OCc1ccccc1)OC
CC(C)CC(=O)NC(=S)Nc1ccc(S(=O)(=O)Nc2nccs2)cc1
Cc1cccc(OCCCN2C(=O)C(=O)c3cc(C)ccc32)c1
CCCCN(CC)CCNC(=O)c1cc2c(-c3ccc(Cl)cc3)nn(C)c2s1
CCN(CC)CCN(C(=O)c1ccc2ccccc2c1)c1nc2ccc(F)cc2s1
Nc1nonc1-n1nnc(C(=O)N/N=C/c2cccc(Cl)c2)c1CSc1ccc(Cl)cc1
NC(=O)CSC1=Nc2ccccc2C2=NC(c3ccccc3)C(=O)N12 (stereo not drawn)
Cc1cc(NS(=O)(=O)c2ccccc2)c([N+](=O)[O-])cc1C
CCOc1ccccc1CNC(=O)c1cc2occc2n1C
COC(C[C@@H](O)C[C@H](O)[C@H](C)OCc1ccccc1)OC
CC(C)c1ccc(/C=C2\SC(=S)N(CCC(=O)NCCCn3ccnc3)C2=O)cc1
CCn1cc(/C=C(\NC(=O)c2ccccc2F)C(=O)N2CCCC2)c2ccccc21
CCn1cc(/C=C(\NC(=O)c2ccccc2Cl)C(=O)N2CCOCC2)c2ccccc21
COc1cc(-c2nc3ccccn3c2/N=C/c2ccccc2)ccc1O
O=C(N/N=C/c1cn(Cc2ccccc2)c2ccccc12)c1cc(O)cc(O)c1
Cc1cc(C(=O)N[C@H](c2ccccc2)[C@@]2(C)C[C@@H]2[C@@H](C)C(=O)Nc2ccc3ccccc3c2)n(C)n1
COc1cccc(CNc2nc3nc(C)cc(C)n3n2)c1
CN(C)c1ccc(/C=N/NC(=O)CNC(=O)c2ccco2)cc1

Source: PubChem BioAssay AID488789 (Broad Institute, 2010)
